Experimental data reported in PubChem BioAssay (NCATS).
Results filed as inconclusive are left out. Values without a mark were called inactive. The source made the active and inactive calls. Calls come from the whole dose curve; as a rule, active = well fitted inhibition curve with a large enough effect; inconclusive = small, poorly fitted or top-dose-only effect; inactive = flat fitted curve, though single readings scatter.

target: Calcium and integrin-binding protein 1 (Homo sapiens) (UniProt Q99828); assay: Primary qHTS for Identification of Calcium Integrin Binding Protein 1 (CIB1) Competitor (AID 1508620); conditions: CIB1-GST / FITC-alphaIIb peptide fluorescence polarization; series mostly up to 114 µM; activity change, negative = inhibition: at the top concentration;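 note: GST tagged CIB1 binding a fluorescein labelled alphaIIb integrin peptide tracer; top concentration of the series differs between compounds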
Method in brief: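 Fluorescence polarization competition: CIB1-GST (1 uM final) preincubated with compound 15 min at room temperature, then FITC-labeled alphaIIb peptide (100 nM final) added for another 15 min. Polarization read at Ex 480/Em 540.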
% is set by controls: 0 for no effect and ±100 for the full control effect.

Sequence of Calcium and integrin-binding protein 1 (Homo sapiens) (Q99828 whole entry, looked up): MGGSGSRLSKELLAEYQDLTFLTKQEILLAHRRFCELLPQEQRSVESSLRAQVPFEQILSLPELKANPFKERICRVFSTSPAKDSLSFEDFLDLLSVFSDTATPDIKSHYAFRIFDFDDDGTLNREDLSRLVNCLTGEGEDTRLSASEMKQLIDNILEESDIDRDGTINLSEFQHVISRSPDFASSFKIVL

SMILES | activity change, negative = inhibition [%] | Potency
O=C1Cc2cc(C(=O)c3ccco3)ccc2N1 | -7.33 | 
N#Cc1nc(NC2CCCC2)c2ncn(-c3cc(F)cc(F)c3)c2n1 | -1.93 | 
COc1cc(F)c(S(=O)(=O)N2CCN(S(=O)(=O)c3cccc(NC(C)=O)c3)CC2)c(F)c1 | -4.54 | 
Cc1ccsc1CN(C)c1ncnc2ccc(-c3ccc4c(c3)OCO4)cc12 | -2.72 | 
Oc1cc(Nc2ccc(N3CCCCC3)cc2)cc2cccnc12 | -11.9 | 
O=C(Nc1ccc(-n2ccnc2)c(F)c1)Nc1nnc(-c2ccncc2)s1 | -3.16 | 
COc1ccc(C2Nc3ccccc3C(=O)N2Cc2ccccc2)cc1COc1ccc(C#N)cc1 (stereo not given) | 4.59 | 
Cn1nnnc1Sc1ncnc2scc(-c3cccc(C#N)c3)c12 | -6.72 | 
COc1ccccc1N1C(=O)c2ccccc2C1=O | 0.214 | 
CCCCN(C)C(=O)Cn1nc(-c2ccc(C(C)(C)C)cc2)ccc1=O | -3.13 | 
COc1ccc(C(=O)N(Cc2ccccc2)Cc2ccccc2)cc1COc1ccc(NC(C)=O)cc1 | 1.79 | 
FC(F)(F)c1ccccc1-c1nc(NCc2ccc(Cl)c(Cl)c2)c2ccccc2n1 | 1.84 | 
COC(=O)c1ccc(O)c2ncccc12 | -10.9 | 
O=C(NCCc1nc2ccccc2n1CCOc1cccc([N+](=O)[O-])c1)C1CCCCC1 | 2.05 | 
O=C1CC(c2ccccc2)CC2=C1C1(CCCC1)N=C(Nc1nc3ccccc3o1)N2 (stereo not given) | 0.731 | 
CC(C)COc1ccc(-c2csc(N3CCC(C(N)=O)CC3)n2)cc1 | -3.65 | 
O=C(C1CCN(c2nc(-c3ccc(Br)cc3)cs2)CC1)N1CCNCC1 | -5.33 | 
c1ccc(OCc2nnc3n2N=C(c2ccccc2)CS3)cc1 |  | inactive
CC(=O)Nc1ccccc1NC(=O)c1cnn2c(C)cc(C)nc12 | 0.0809 | 
O=C1c2ccccc2NC(c2ccc(-c3cccc(Cl)c3)o2)N1O (stereo not given) | -13.2 | 

SMILES | activity change, negative = inhibition [%] | Potency
Nc1ccc2c(=O)n3nc(Nc4ccc5c(c4)CCC5)sc3nc2c1 | -16.4 | 
Cc1cc(N2C(=O)c3ccccc3C2=O)n[nH]1 | -7.17 | 
CCOC(=O)c1c(-c2ccc(OC)cc2)csc1NC(=O)C1CCCO1 (stereo not given) | 4.47 | 
CC(C)c1cccc(-n2cnc3cc(C(=O)N4CCCCC4)ccc32)c1 | -2.36 | 
COc1ccc(-c2nc3ccccc3c(=O)n2Cc2ccccc2)cc1COc1ccc(NC(C)=O)cc1 | 4.9 | 
O=[S+]([O-])(Nc1ccccc1)c1ccc(NCc2cccc(C(F)(F)F)c2Cl)cc1 | 2.94 | 
O=C1c2ccccc2C(=O)N1C1CCCCC1 | -0.478 | 
CNc1cccc(S(=O)(=O)N2CCCN(S(=O)(=O)c3ccc4c(c3)OCCO4)CC2)c1 | -6.83 | 
O=c1c2ccccc2nc2sc(Nc3ccc4c(c3)CNC4)nn12 | 9.1 | 
S=C(NCCCc1cnc[nH]1)NCCCN(Cc1ccc(Cl)c(Cl)c1)c1ccccn1 | -7.7 | 
O=C(c1c(F)cccc1F)N1CCN(S(=O)(=O)c2ccc3c(c2)OCCO3)CC1 | 1.02 | 
O=C(O)c1ccc2c(c1)C(=O)N(CCc1ccc(O)cc1)C2=O | -14 | 
CN(Cc1cccs1)c1ncnc2ccc(-c3ccc4cnn(C)c4c3)cc12 | 4.68 | 
CC(C)c1ccccc1-c1nc(NCC2CCN(c3cccnc3)CC2)c2ccccc2n1 | 95.1 | 
Cc1cc(C)c(S(=O)(=O)Nc2cccc3cccnc23)c(C)c1 | -5.15 | 
Cc1cnc(-c2ccccc2C(C)C)nc1N(C)Cc1ccc(-c2cccnc2)cc1 | -0.685 | 
CCOc1ccc(CCNC(=O)C2CCCCC2)cc1OCC | 1.1 | 
CN(C)c1cccc(-c2nc(N3CCC(C(N)=O)CC3)ncc2F)c1 | 2.2 | 
NC(=O)C1CCN(c2nc(-c3ccccc3[N+](=O)[O-])cs2)CC1 | -7.41 | 
Cc1ccccc1C(=O)N1CCc2cc(-c3nc(NC(=O)Cc4ccc5c(c4)OCCO5)sc3C)ccc21 | 5.22 | 
